LMNA splice mod: LMNA splicing modulation. HeLa LMNA splicing GFP/RFP minigene ratio, 48 h. Potency, µM (doses to about 46.1 µM), without a hit: at the top dose ratio change, negative = inhibition, hits mostly inhibitors. hit rate 0.01% among 200,000. AID 1487; active = well fitted inhibition curve with a large enough effect in the signal ratio, with a control signal flat, not every such curve was filed as active; inconclusive = small, poorly fitted or top-dose-only effect, or effect the other way, or a change in a side signal; the % refers to the signal ratio; also: % is scaled to controls: 0 for no effect and ±100 for the full control effect
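Read-out is the ratio of GFP to DsRed2 object intensity, acquired by 488 nm laser-scanning cytometry on HeLa lamin A-EGFP minigene reporter cells. Compound incubation 48 hrs at 37 °C in Opti-MEM with 2% FBS; DMSO 0.5% final.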
HTT aggregate: inhibitors of mutant huntingtin aggregate formation in PC12 cells; PC12 HttQ103-GFP aggregates, Acumen cytometry, 40 h; Potency, µM (doses to about 46.1 µM), without a hit: top-dose activity change, negative = inhibition, most hits filed as inhibitors; hit rate 1.1% among 220,000; active = well fitted curve in the direction sought with a large enough effect; inconclusive = small, poorly fitted or top-dose-only effect, or another doubt; inactive = no such curve, though single readings can be large; an effect the other way counts as inactive or inconclusive; also: % is scaled to controls: 0 for no effect and ±100 for the full control effect; nearly all actives have a fitted effect of over 60% in size
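Ecdysone-promoter PC12 model expressing HTT exon 1 Q103 fused to GFP, induced by tebufenozide at 100 nM final. Compounds titrated; aggregates sized 1–25 µm scored on a 488 nm laser cytometer.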
HPGD block: blocks human HPGD enzyme activity; P15428; purified HPGD, NADH fluorescence kinetic, PGE2 substrate; Potency, µM, for inactives: at the top dose activity change, negative = inhibition, actives largely listed as inhibitors; hit rate 4.3% among 150,000; AID 894; also: % is scaled to controls: 0 for no effect and ±100 for the full control effect
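NADH formation kinetics: reaction with 30 uM PGE2 and 1 mM NAD+ (final), 20 nM enzyme, Tris-HCl pH 8 with Tween 20, after 15 min compound preincubation at room temperature. Fluorescence change, last versus first of five reads.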
HTT ATP protect: cytoprotection in Huntington HTT-Q103 PC12 cell model. AID 1471. Potency, µM (top dose mostly 56.4 µM), without a hit: cytoprotection (ATP increase), hits mostly activators. PC12 HTT-Q103 induced, cytoprotection, ATP luminescence, 40 h. hit rate 0.14% among 230,000; active = well fitted curve in the direction sought with a large enough effect; inconclusive = small, poorly fitted or top-dose-only effect, or another doubt; inactive = no such curve, though single readings can be large; an effect the other way counts as inactive or inconclusive; also: % of control where 0% means no effect; nearly all actives have a fitted effect of over 45% in size
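Quantitative HTS on tebufenozide-induced (100 nM) PC12 cells expressing HTTQ103 exon 1–GFP; compounds tested as a concentration series; survival measured via cellular ATP.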
KDM4E inh: JMJD2E (human) inhibition. B2RXH2. JMJD2E catalytic domain, FDH-coupled NADH fluorescence (FDH is formaldehyde dehydrogenase). Potency, µM (series often up to 57.1 µM), for the others: at the top dose activity change, negative = inhibition, usual class: inhibitors. hit rate 1.6% among 230,000. AID 2147;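 also: 0% = wells with enzyme and -100% = buffer wells without enzyme; nearly all actives have a fitted effect of over 50% in size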
Target sequence (B2RXH2 1-337 limits assumed): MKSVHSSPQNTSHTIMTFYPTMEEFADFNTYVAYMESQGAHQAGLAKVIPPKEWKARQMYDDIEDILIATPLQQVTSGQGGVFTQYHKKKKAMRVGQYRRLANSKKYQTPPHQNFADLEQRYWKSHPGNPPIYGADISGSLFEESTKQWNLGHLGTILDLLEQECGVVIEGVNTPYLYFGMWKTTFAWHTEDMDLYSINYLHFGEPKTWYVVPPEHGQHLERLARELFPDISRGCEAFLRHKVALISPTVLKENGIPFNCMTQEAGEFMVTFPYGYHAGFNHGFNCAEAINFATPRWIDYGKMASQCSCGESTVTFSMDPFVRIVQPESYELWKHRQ
ALDH1A1 block: ALDH1A1 (human) enzyme inhibition; P00352; Purified ALDH1A1, NADH fluorescence, propionaldehyde substrate; Potency, µM (titrated, usually from 75.3 µM), for the others: at the top dose activity, negative = inhibition, actives largely listed as inhibitors; hit rate 7.3% among 220,000; AID 1030;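 also: plate controls were no enzyme wells and a reference inhibitor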
* hit, by the source's call; ? = inconclusive; / = no result given; [ ] = remark or other dose. Only some compounds are listed: those with a hit (about 9.2% of all), similar ones and a draw of the others. Unless noted, calls follow the shape of the dose curve; as a rule, active = well fitted inhibition curve with a large enough effect (not every such curve was filed as active); inconclusive = small, poorly fitted or top-dose-only effect, or another doubt; inactive = no such curve, though single readings can be large or run the other way. Potency is read from the fitted curve at half-maximal effect.

SMILES	LMNA splice mod	HTT aggregate	HPGD block	HTT ATP protect	KDM4E inh	ALDH1A1 block
Cc1nc2cnc(N(C)C)nc2n(C[C@H]2CCCO2)c1=O	-14%	/	/	-23%	/	?
CC1CCN(c2c(NCC3CCC(C(=O)NCc4ccccc4)CC3)c(=O)c2=O)CC1 (stereo not given)	-5%	17%	18µM*	/	-7%	9%
O=C1/C(=C\c2ccco2)SC(=S)N1C1CCS(=O)(=O)C1 (stereo not given)	/	6%[9.22 µM]	/	6%[10 µM]	28µM*	22µM*
O=C(NCc1cccc(CNC(=O)c2ccco2)c1)c1ccco1	-10%	8%	14µM*	0%	5%	?
Cn1c(SCCOc2ccccc2Cl)nnc1-c1ccncc1	-3%	0.79µM*	-12%	-1%	0%	13%
CCN(c1ccccc1)c1nc2nonc2nc1NCCO	/	4%[9.22 µM]	/	8%[10 µM]	4%	/
O=C(CSc1ccc2c(c1)OCCO2)NCCc1ccc(Cl)cc1Cl	?	0%	/	-10%[10 µM]	8%	-9%
Cc1ccc(NC(=O)CCCc2ccccc2)nc1	?	-11%	/	-37%	-1%	-6%
ClC1(Cl)CC1Cn1c(C2CC2)nc2ccccc21 (stereo not given)	-1%[46 µM]	13%[9.22 µM]	/	?	1%	10µM*
CCCC(=O)NCCCc1nc2ccccc2[nH]1	-10%	-9%	-4%	-4%	7%	4%
CCC(NC(C)C)C(O)c1ccc(O)c2[nH]c(=O)ccc12 (stereo not given)	-8%	-14%	-4%	/	?	-12%
O=C1CN=C(Nc2ccccc2Cl)N1c1ccccc1	-16%	2.8µM*	-14%	-83%[10 µM]	2%	?
O=C(c1csc2ccccc12)N1CCN(c2ccccn2)CC1	3%	-10%	-14%	-2%	-4%	?
c1cncc(-c2nnc3sc(C4CCCCC4)nn23)c1	10%	-3%	-11%	-14%	2%	-2%
COc1ccc(S(=O)(=O)N2CCSC2c2ccccc2)cc1 (stereo not given)	?	-9%	-19%	-1%[10 µM]	?	25µM*
COc1cc(N/N=C/c2ccccc2O)ncn1	-25%	?	-15%	34%[10 µM]	25µM*	11%
CCOC(=O)c1c(NC(=S)NC)sc2c1CC(C)(C)SC2	?	6%	?	11%[10 µM]	?	25µM*
COc1ccc(N(C(=O)CCl)C(C(=O)NCCc2ccccc2)c2cccs2)cc1 (stereo not given)	?	2.2µM*	-15%	-84%[10 µM]	2%	1%
CCCn1nc(C(=O)NCc2ccccn2)c2ccccc2c1=O	7%	-18%	-4%	-11%	1%	10µM*
CCCCC(=O)NC(=S)Nc1cc([N+](=O)[O-])ccc1OC	?	5%	/	2%[10 µM]	-4%	?
O=C(Cc1ccccc1)NNC(=O)c1cnccn1	-11%	-16%	2%	7%[10 µM]	-12%	4%
Cc1nn(-c2ccc(N3CCOCC3)nn2)c(C)c1CCC(=O)Nc1ccc(F)cc1F	-1%[46 µM]	/	/	/	/	/
COc1ccc(C(=O)C2CCCN(C(=O)CCc3ccccn3)C2)c(C)c1 (stereo not given)	/	-2%[9.22 µM]	/	21%[10 µM]	8%	7%
Cc1ccc(C2=Nc3ccccc3N(CC(=O)Nc3cccc(F)c3)C(=O)C2)cc1C	-7%[46 µM]	/	/	/	/	/
CC1(C)Cc2ccccc2C(NNC(=O)c2ccccn2)=N1	?	18µM*	-10%	-46%	25µM*	6%
COC(=O)CN1C(=O)C(O)(CC(=O)c2ccc(Cl)cc2)c2ccccc21 (stereo not given)	-6%	16%	-10%	5%[10 µM]	-1%	0.22µM*
COC(=O)c1cc(CSc2nnc(-c3ccccc3)c(-c3ccccc3)n2)oc1C	?	4%	?	-9%	-9%	16µM*
COc1ccc(Oc2ncc3nc(C)c(=O)n(Cc4cccs4)c3n2)cc1	/	/	-9%	21%	/	-9%
CN(C)CCNc1nc2c(c(=O)n(C)c(=O)n2C)n1C	/	/	-5%	9%[10 µM]	/	-9%[13.5 µM]
